Measurements from PubChem BioAssay (NCATS).
Several values for one entry are separate records, joined by “and”; a condition that tells them apart may be missing. Equal values may be shown once. Records with an inconclusive call do not appear. For some of these results: Potency and affinity values are given separately. Activity calls are given as the source filed them.

What was measured:
[1] = Ebola virus entry assay, green fluorescence channel
[2] = Ebola virus entry assay, blue channel fluorescence
[3] = Ebola virus entry assay, green fluorescence channel; remark: listed apart in the source
[4] = Ebola virus entry assay, ratio channel readout
[5] = Ebola virus entry assay, blue channel fluorescence; remark: listed apart in the source
[6] = Ebola virus entry assay, ratio channel
[7] = Ebola virus entry assay, blue channel fluorescence; remark: listed apart in the source
[8] = Ebola virus entry assay, reporter ratio channel
[9] = Ebola virus entry assay, blue channel (ratio component)
[10] = Ebola virus entry assay, green channel fluorescence
[11] = qHTS Assay for Identifying Gametocytocidal Compounds (AID 743244; active means well fitted curve in the direction sought with a large enough effect;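 further: on the % scale 0 is the no-effect control and ±100 the full control effect; actives lower the fluorescent signal which means gametocytes are killed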); conditions: P. falciparum 3D7 stage III-V gametocytes, alamarBlue, 72 h; max response: stronger effect = lower value
Method in brief: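 P. falciparum 3D7 stage III–V gametocytes (20,000 cells/well) were exposed to compounds for 72 h at 37 °C, 5% CO2. AlamarBlue was then added for 24 h; decreased resorufin fluorescence (Ex 525/Em 598 nm) indicated loss of viability.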

[12] = qHTS profiling of the MIPE4 collection as inhibitors of Plasmodium falciparum (3D7) proliferation (AID 743344);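 further: scaled between DMSO vehicle wells and 0.29 µM artemisinin as full inhibition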; conditions: P. falciparum 3D7 in erythrocytes, SYBR Green DNA fluorescence, 72 h; at 28.5 µM (top of the series) unless noted
Method in brief: (§1)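 Erythrocytes infected with P. falciparum (0.3% parasitemia, 2.5% hematocrit) incubated with compounds 72 h at 37 C, 5% CO2. Lysis with saponin/Triton buffer containing SYBR Green I, overnight at room temperature in the dark; DNA fluorescence (485/535 nm) normalised to 0.29 uM artemisinin and DMSO.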

[13] = qHTS profiling of the MIPE4 collection as inhibitors of Plasmodium falciparum (DD2) proliferation (AID 743345); conditions: P. falciparum Dd2 in erythrocytes, SYBR Green DNA, 72 h; at 28.5 µM (top of the series) unless noted
Method in brief: as §1

[14] = qHTS profiling of the MIPE4 collection as inhibitors of Plasmodium falciparum (DD2) proliferation (Rep 2) (AID 743346); conditions: P. falciparum Dd2 in erythrocytes, SYBR Green DNA, 72 h; at 28.5 µM (top of the series) unless noted
Method in brief: as §1

[15] = qHTS profiling of the MIPE4 collection as inhibitors of Plasmodium falciparum (HB3) proliferation (AID 743347);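 further: plate controls were DMSO vehicle wells for no effect and artemisinin wells for full effect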; conditions: P. falciparum HB3 in erythrocytes, SYBR Green DNA, 72 h; at 28.5 µM (top of the series) unless noted
Method in brief: as §1

[16] = AC50: Channel type: primary unless noted, outcome: Channel type: primary unless noted
Wherever efficacy is given: 0% is about no effect.

CO[C@H]1C=CO[C@@]2(C)Oc3c(C)c(O)c4c(O)c(c(/C=N/N5CCN(C)CC5)c(O)c4c3C2=O)NC(=O)/C(C)=C\C=C[C@H](C)[C@H](O)[C@@H](C)[C@@H](O)[C@@H](C)[C@H](OC(C)=O)[C@@H]1C
inactive: efficacy [1] 60.3% | outcome [2] | outcome [3] | outcome [4] | outcome [5] | outcome [6] | outcome [7] | outcome [8, 16] | outcome [9]

COC1=CC(=O)C[C@@H](C)[C@]12Oc1c(Cl)c(OC)cc(OC)c1C2=O
inactive: efficacy [1] 30% | outcome [2] | outcome [3] | outcome [4] | outcome [5] | outcome [6] | outcome [7] | outcome ([8]; Channel type: confirmation) | outcome ([8]; Channel type: primary)

COc1cc2nc(N(C)CCCNC(=O)C3CCCO3)nc(N)c2cc1OC (stereo not drawn)
inactive: efficacy [1] 46.7% | outcome [2] | outcome [3] | outcome [4] | outcome [6] | outcome [7]
active: AC50 [5] 39.8 µM | AC50 [8, 16] 35.5 µM

CN(C)CCOC(c1ccc(Cl)cc1)c1ccccn1 (stereo not drawn)
active: AC50 [5] 22.4 µM | AC50 [8, 16] 39.8 µM
inactive: efficacy [1] 34.3% | outcome [2] | outcome [3] | outcome [4] | outcome [6] | outcome [7]

NNc1nncc2ccccc12
inactive: efficacy [1] -27.3% | outcome [2] | outcome [3] | outcome [4] | outcome [5] | outcome [6] | outcome [10] | outcome [8, 16] | outcome [9]

CCOC(=O)Nc1ccc2c(c1)N(C(=O)CCN1CCOCC1)c1ccccc1S2
inactive: efficacy [1] 62.7% | outcome [2] | outcome [3] | outcome [4] | outcome [5] | outcome [6] | outcome [7] | outcome [9]
active: AC50 [8, 16] 39.8 µM

CC(=O)Oc1ccccc1C(=O)Nc1ncc([N+](=O)[O-])s1
inactive: max response [11] 33.5% | efficacy [1] 16.8% | outcome [2] | outcome [3] | outcome [4] | outcome [5] | outcome [6] | outcome [10] | outcome [8, 16]

CCc1c2c(nc3ccc(OC(=O)N4CCC(N5CCCCC5)CC4)cc13)-c1cc3c(c(=O)n1C2)COC(=O)[C@]3(O)CC
active: AC50 [5] 20 µM | AC50 [6] 28.2 µM | AC50 [8, 16] 28.2 µM
inactive: efficacy [1] 45.7% | outcome [2] | outcome [3] | outcome [4] | outcome [7]

C#Cc1cccc(Nc2ncnc3cc(OCCOC)c(OCCOC)cc23)c1
inactive: efficacy [1] -13.7% | outcome [2] | outcome [3] | outcome [4] | outcome [5] | outcome [6] | outcome [10] | outcome [8, 16] | outcome [9]

COc1ccc(C(CN(C)C)C2(O)CCCCC2)cc1 (stereo not drawn)
21.1%: parasite growth, % of DMSO control [12]
42.9%: parasite growth, % of control (lower = inhibition) [14]
active: AC50 [5] 35.5 µM | AC50 [8, 16] 39.8 µM
58.9%: parasite growth remaining, % of DMSO control (lower = more inhibition) [13]
inactive: max response [11] 4.64% and 5.5% | efficacy [1] 55.6% | outcome [2] | outcome [3] | outcome [4] | outcome [6] | outcome [7]
60.2%: growth, % of control [15]

N=C(N)c1ccc(OCCCCCOc2ccc(C(=N)N)cc2)cc1
inactive: efficacy [1] 22.7% | outcome [2] | outcome [3] | outcome [4] | outcome [5] | outcome [6] | outcome [7] | outcome [8, 16] | outcome [9]

Cc1cc2c(s1)Nc1ccccc1N=C2N1CCN(C)CC1
inactive: efficacy [1] 36% | outcome [2] | outcome [3] | outcome [4] | outcome [5] | outcome [6] | outcome [7] | outcome [9]
active: AC50 [8, 16] 39.8 µM
49.7%: parasite growth, % of control (lower = inhibition) [14]
94.5%: parasite growth remaining, % of DMSO control (lower = more inhibition) [13]
97.1%: parasite growth, % of DMSO control [12]
101%: growth, % of control [15]

CC[C@@]1(O)C(=O)OCc2c1cc1n(c2=O)Cc2cc3c(CN(C)C)c(O)ccc3nc2-1
inactive: outcome [2] | outcome [4] | outcome [5] | outcome [7] | outcome [9]
active: AC50 [1] 31.6 µM | AC50 [3] 7.94 µM | AC50 [6] 7.94 µM | AC50 [8, 16] 7.94 µM

CCOC(=O)C1(c2ccccc2)CCN(CCC(C#N)(c2ccccc2)c2ccccc2)CC1
active: AC50 [5] 14.1 µM | AC50 [6] 10 µM | AC50 [8, 16] 10 µM
inactive: max response [11] 18.9% and -7.07% | efficacy [1] -34.7% | outcome [2] | outcome [3] | outcome [4] | outcome [10]

O=C1CCc2cc(OCCCCc3nnnn3C3CCCCC3)ccc2N1
inactive: efficacy [1] 80.2% | outcome [2] | outcome [3] | outcome [4] | outcome [5] | outcome [6] | outcome [7] | outcome [8, 16] | outcome [9]

CC(C)C[C@H](NC(=O)[C@H](Cc1ccccc1)NC(=O)c1cnccn1)B(O)O
inactive: efficacy [1] -28.6% | outcome [2] | outcome [3] | outcome [4] | outcome [7]
active: AC50 [5] 0.0794 µM | AC50 [6] 1.26 µM | AC50 [8, 16] 1.26 µM
